From PubChem BioAssay (Tox21)
Results filed as inconclusive are left out. Active and inactive are the calls of the source. Unless noted, calls follow the shape of the dose curve; as a rule, active = well fitted curve in the direction sought with a large enough effect in the repeat runs; inconclusive = weak or mixed curves; inactive = no such curve, though single readings can be large; an effect the other way counts as inactive or inconclusive.

Legend:
[1] = qHTS assay to identify small molecule antagonists of the sonic hedgehog signaling (Shh) pathway (AID 1259369; calls by dose curve; also: nearly all actives have a fitted effect of over 45% in size; also: potency is read from the fitted curve at half-maximal effect)
In short: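 Conditioned medium drives Shh signalling in 3T3Gli1-Luc cells; compounds in DMSO co-applied, 24hr at 37 C, then luciferase luminescence.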

[2] = molecular target: Estrogen receptor beta (Homo sapiens) (UniProt Q92731); test: qHTS assay to identify small molecule agonists of the estrogen receptor beta (ER-beta) signaling pathway (AID 1259377; active = well fitted activation curve with a large enough effect in the signal ratio in the repeat runs, not every such curve was filed as active; the % refers to the signal ratio; also: potency is read from the fitted curve at half-maximal effect)
In short: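 Beta-lactamase reporter readout: fluorescence of LiveBLAzer B/G FRET substrate after 2 h at room temperature, following 16 h compound treatment of ER-beta-UAS-bla HEK293T cells at 37C in 2% charcoal-stripped FBS medium.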

[3] = qHTS assay to identify small molecule agonists of the androgen receptor (AR) signaling pathway in the presence of an antagonist - cell viability counter screen (AID 1259379); also: nearly all actives have a fitted effect of over 25% in size; also: potency is read from the fitted curve at half-maximal effect
In short: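 A CellTiter-Fluor read-out measured viability of MDA-kb2 reporter cells (MMTV promoter with AR and GR response elements). Treatment: nilutamide 3.0uM final with compounds at 15 concentrations, 16 hr, 37C, 0% CO2.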

[4] = qHTS assay to identify small molecule agonists of the estrogen receptor beta (ER-beta) signaling pathway - cell viability counter screen (AID 1259380); also: nearly all actives have a fitted effect of over 30% in size; also: potency is read from the fitted curve at half-maximal effect
In short: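 Cells used were ER-beta-UAS-bla HEK293T in medium with 2% charcoal-stripped FBS. They were treated for 16 hr at 37C. Viability came from CellTiter-Glo luminescence.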

[5] = qHTS assay to identify small molecule antagonists of the estrogen receptor beta (ER-beta) signaling pathway - cell viability counter screen (AID 1259382); also: nearly all actives have a fitted effect of over 55% in size; also: potency is read from the fitted curve at half-maximal effect
In short: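 Agonist-stimulated (1nM E2) ER-beta-UAS-bla HEK293T cells are incubated with library compounds for 16 hr at 37C. Cell viability is then assessed in the reporter-assay wells by adding CellTiter-Glo and reading luminescence after 30 min.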

[6] = molecular target: Estrogen receptor (Homo sapiens) (UniProt P03372); test: qHTS assay to identify small molecule agonists of the estrogen receptor alpha (ER-alpha) signaling pathway in the presence of an antagonist (AID 1259383; calls by dose curve; also: top concentration of the series differs between compounds; nearly all actives have a fitted effect of over 15% in size)
In short: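 Using VM7Luc4E2 cells seeded 24hr before treatment, antagonist ICI-182,780 (10.0nM final) was added, followed by compounds at 15 concentrations. Plates incubated 22hr; ONE-Glo luminescence quantified reporter activity.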

[7] = qHTS assay to identify small molecule agonists or antagonists of the thyroid stimulating hormone receptor (TSHR) signaling pathway - wild type cell line counter screen (AID 1259384; calls by dose curve)
In short: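 Wild-type HEK293 cells were plated 18 h at 37 C/5% CO2, pin-dosed with compound plus Ro20-1724 medium, held 30 min at room temperature, then given cAMP-d2 and anti-cAMP-cryptate; fluorescence was read after 1 h. Fifteen concentrations, triplicate.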

[8] = qHTS assay to identify small molecule agonists of the estrogen receptor alpha (ER-alpha) signaling pathway in the presence of an antagonist - cell viability counter screen (AID 1259386);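 also: cells exposed to compounds for 22 h at 37 °C before the viability read; nearly all actives have a fitted effect of over 30% in size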; also: potency is read from the fitted curve at half-maximal effect
In short: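 ICI-182,780 at 10.0nM final accompanies the compound titration (15 concentrations, 22hr, 37C) on VM7Luc4E2 cells. The CellTiter-Fluor fluorescence readout runs in the same wells as the luciferase assay.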

[9] = molecular target: Progesterone receptor (Homo sapiens) (UniProt P06401); test: qHTS assay to identify small molecule agonists of the progesterone receptor (PR) signaling pathway (AID 1346784; calls by dose curve; also: nearly all actives have a fitted effect of over 30% in size)
In short: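 HEK 293T PR-UAS-bla reporter cells, 2% charcoal-stripped FBS; 6 hr settle at 37C/5% CO2, compound (DMSO) 16 hr, LiveBLAzer B/G FRET substrate 2 hr RT, fluorescence intensity read.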

[10] = molecular target: Progesterone receptor (Homo sapiens) (UniProt P06401); test: qHTS assay to identify small molecule antagonists of the progesterone receptor (PR) signaling pathway (AID 1346795; active = well fitted inhibition curve with a large enough effect in the signal ratio in the repeat runs, not every such curve was filed as active; the % refers to the signal ratio; also: potency is read from the fitted curve at half-maximal effect)
In short: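 Beta-lactamase reporter, HEK293T PR-UAS-bla line; 2% charcoal-stripped FBS; 6 hr pre-incubation, 37C/5% CO2. Compound + R5020 1 nM final, 16 hr. LiveBLAzer B/G FRET substrate, 2 hr RT; fluorescence intensity read.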

[11] = qHTS assay to identify small molecule antagonists of the progesterone receptor (PR) signaling pathway - cell viability counter screen (AID 1346798); also: nearly all actives have a fitted effect of over 50% in size; also: potency is read from the fitted curve at half-maximal effect
In short: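 Luminescence readout (CellTiter-Glo, 30 min, RT) of viability in PR-UAS-bla HEK293T cells exposed to compound and R5020 agonist for 16 hr at 37C, 5% CO2; run in the same wells as the beta-lactamase reporter read.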

[12] = qHTS assay to identify small molecule agonists of the progesterone receptor (PR) signaling pathway - cell viability counter screen (AID 1346799; calls by dose curve; also: nearly all actives have a fitted effect of over 45% in size)
In short: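 HEK293T PR-UAS-bla, 3,000 cells/well, 2% charcoal-stripped FBS; 6 h settle, compound 16 h at 37C/5% CO2; LiveBLAzer 2 h RT, then CellTiter-Glo 30 min RT, luminescence read.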

[13] = qHTS assay to identify small molecule antagonists of the TGF-beta/Smad signaling pathway - cell viability counter screen (AID 1346824); also: nearly all actives have a fitted effect of over 50% in size; also: potency is read from the fitted curve at half-maximal effect
In short: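 SBE-bla HEK 293T cells were plated overnight at 37 C, then given compounds in DMSO plus TGF-beta1 (added as 0.25 ng/mL solution) for 5 hr. After the bla read, CellTiter-Glo was added to the same wells and luminescence read after 30 min at room temperature.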

[14] = qHTS assay to identify small molecule agonists of the TGF-beta/Smad signaling pathway - cell viability counter screen (AID 1346829); also: nearly all actives have a fitted effect of over 45% in size; also: potency is read from the fitted curve at half-maximal effect
In short: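 Same-well cytotoxicity: CellTiter-Glo added after the 2 hr room-temperature beta-lactamase substrate step, luminescence measured 30 min later; cells had 5 hr of compound at 37 C.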

[15] = qHTS assay to identify small molecule agonists of the TGF-beta/Smad signaling pathway (AID 1346859; active = well fitted activation curve with a large enough effect in the signal ratio in the repeat runs, not every such curve was filed as active; the % refers to the signal ratio; also: series mostly up to about 77 µM)
In short: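 Read-out: fluorescence at 460 and 530 nm (405 nm excitation) after a 2 hr room-temperature incubation with beta-lactamase FRET substrate. SBE-bla HEK 293T cells had been treated with test compounds for 5 hr at 37 C.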

[16] = molecular target: Thyrotropin-releasing hormone receptor (Homo sapiens) (UniProt P34981); test: qHTS assay to identify small molecule antagonists of the thyrotropin-releasing hormone receptor (TRHR) signaling pathway (AID 1346877; active = well fitted inhibition curve with a large enough effect in the repeat runs, not every such curve was filed as active; also: potency is read from the fitted curve at half-maximal effect)
In short: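 Screening used HEK293 cells engineered with TRHR, with a brief 5 min room-temperature compound exposure preceding addition of TRH to 1 nM. The read-out was kinetic calcium-dye fluorescence, concentration-response from 15 doses in triplicate.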

[17] = molecular target: Thyrotropin-releasing hormone receptor (Homo sapiens) (UniProt P34981); test: qHTS assay to identify small molecule agonists of the thyrotropin-releasing hormone receptor (TRHR) signaling pathway (AID 1346891; calls by dose curve; also: potency is read from the fitted curve at half-maximal effect;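 as to activation: HEK293 cells expressing TRHR with calcium dye readout; series mostly up to about 58 µM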)
In short: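 HEK293/TRHR cells, 1500 per well, 18 h 37 °C; Ca dye 2 h 37 °C; pin-tool compound addition (agonist mode); kinetic fluorescence 3 min, 1 s reads; 15 concentrations, triplicate.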

[18] = molecular target: Androgen receptor (Homo sapiens) (UniProt P10275); test: qHTS assay to identify small molecule agonists of the androgen receptor (AR) signaling pathway in the presence of an antagonist (AID 1259381; calls by dose curve; also: nearly all actives have a fitted effect of over 15% in size)
In short: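 Using human MDA-kb2 cells with an MMTV promoter–luciferase construct (AR and GR response elements), agonist activity is scored under 3.0uM nilutamide (final) co-treatment; 16hr incubation, 37C, luminescence readout via ONE-Glo.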

[19] = molecular target: Thyrotropin receptor (Homo sapiens) (UniProt P16473); test: qHTS assay to identify small molecule antagonists of the thyroid stimulating hormone receptor (TSHR) signaling pathway (AID 1259385; calls by dose curve; also: nearly all actives have a fitted effect of over 20% in size; also: potency is read from the fitted curve at half-maximal effect)
In short: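 TSHR-HEK293 cells were plated and held 18 h at 37C/5% CO2, then given compound plus Ro20-1724 and stimulated with TSH at 1.5 ng/mL final. After 30 min at room temperature, cAMP was detected with cAMP-d2/anti-cAMP-cryptate (1 h) by fluorescence.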

[20] = molecular target: Estrogen receptor beta (Homo sapiens) (UniProt Q92731); test: qHTS assay to identify small molecule antagonists of the estrogen receptor beta (ER-beta) signaling pathway (AID 1259378; active = well fitted inhibition curve with a large enough effect in the signal ratio in the repeat runs, not every such curve was filed as active; the % refers to the signal ratio)
In short: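 ER-beta-UAS-bla HEK293T (GripTite) cells in 2% charcoal-stripped FBS medium were preincubated 6 hr at 37C, dosed with compound, then stimulated with 1 nM E2 (final) for 16 hr; beta-lactamase reporter read by B/G FRET fluorescence after 2 hr substrate loading.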
% is scaled to controls: 0 for no effect and ±100 for the full control effect.

Sequence of Thyrotropin receptor (Homo sapiens) (P16473 whole entry, looked up): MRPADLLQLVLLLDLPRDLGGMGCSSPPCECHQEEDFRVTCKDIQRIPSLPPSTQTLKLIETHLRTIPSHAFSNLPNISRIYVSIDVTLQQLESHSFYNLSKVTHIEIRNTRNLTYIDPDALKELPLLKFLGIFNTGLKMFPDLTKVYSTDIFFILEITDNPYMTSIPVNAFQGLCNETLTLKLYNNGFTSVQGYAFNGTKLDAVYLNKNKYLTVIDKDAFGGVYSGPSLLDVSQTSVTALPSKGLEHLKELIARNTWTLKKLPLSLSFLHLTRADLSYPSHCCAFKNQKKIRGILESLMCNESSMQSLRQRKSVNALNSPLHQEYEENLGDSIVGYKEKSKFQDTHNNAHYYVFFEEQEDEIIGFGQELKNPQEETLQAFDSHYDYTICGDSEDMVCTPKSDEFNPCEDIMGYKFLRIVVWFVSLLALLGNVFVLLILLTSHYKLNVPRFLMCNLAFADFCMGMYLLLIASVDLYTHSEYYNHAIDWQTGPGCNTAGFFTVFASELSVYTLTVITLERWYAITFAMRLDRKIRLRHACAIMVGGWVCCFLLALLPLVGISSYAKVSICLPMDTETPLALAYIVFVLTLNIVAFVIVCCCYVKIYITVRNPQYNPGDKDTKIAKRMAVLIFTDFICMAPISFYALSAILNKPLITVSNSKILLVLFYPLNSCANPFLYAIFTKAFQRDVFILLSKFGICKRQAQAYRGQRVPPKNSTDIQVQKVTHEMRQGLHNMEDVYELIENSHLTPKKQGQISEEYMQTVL
Sequence of Progesterone receptor (Homo sapiens) (P06401 whole entry, looked up): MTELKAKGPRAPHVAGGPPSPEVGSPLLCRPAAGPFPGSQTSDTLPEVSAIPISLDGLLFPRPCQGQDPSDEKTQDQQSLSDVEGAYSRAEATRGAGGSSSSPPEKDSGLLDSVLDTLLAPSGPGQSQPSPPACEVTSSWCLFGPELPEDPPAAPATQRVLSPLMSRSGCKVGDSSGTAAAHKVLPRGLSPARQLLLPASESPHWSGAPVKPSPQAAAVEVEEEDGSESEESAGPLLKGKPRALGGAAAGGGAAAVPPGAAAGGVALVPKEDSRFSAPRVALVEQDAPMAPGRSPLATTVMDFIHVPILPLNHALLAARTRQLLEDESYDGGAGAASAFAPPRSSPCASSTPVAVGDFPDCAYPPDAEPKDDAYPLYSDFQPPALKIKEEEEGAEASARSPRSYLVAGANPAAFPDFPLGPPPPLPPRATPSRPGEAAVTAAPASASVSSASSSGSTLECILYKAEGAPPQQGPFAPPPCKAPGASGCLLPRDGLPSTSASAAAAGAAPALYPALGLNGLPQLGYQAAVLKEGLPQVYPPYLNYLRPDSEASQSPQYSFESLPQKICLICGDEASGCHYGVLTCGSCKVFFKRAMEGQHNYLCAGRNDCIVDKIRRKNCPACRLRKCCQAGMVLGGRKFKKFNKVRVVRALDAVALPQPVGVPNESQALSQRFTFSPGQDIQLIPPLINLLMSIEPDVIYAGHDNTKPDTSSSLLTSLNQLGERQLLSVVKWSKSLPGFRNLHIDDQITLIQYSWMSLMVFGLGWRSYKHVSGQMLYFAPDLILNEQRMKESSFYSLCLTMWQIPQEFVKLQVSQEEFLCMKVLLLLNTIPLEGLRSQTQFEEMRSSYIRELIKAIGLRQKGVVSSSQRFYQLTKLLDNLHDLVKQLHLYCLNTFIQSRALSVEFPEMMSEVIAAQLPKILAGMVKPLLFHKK
Sequence of Estrogen receptor (Homo sapiens) (P03372 whole entry, looked up): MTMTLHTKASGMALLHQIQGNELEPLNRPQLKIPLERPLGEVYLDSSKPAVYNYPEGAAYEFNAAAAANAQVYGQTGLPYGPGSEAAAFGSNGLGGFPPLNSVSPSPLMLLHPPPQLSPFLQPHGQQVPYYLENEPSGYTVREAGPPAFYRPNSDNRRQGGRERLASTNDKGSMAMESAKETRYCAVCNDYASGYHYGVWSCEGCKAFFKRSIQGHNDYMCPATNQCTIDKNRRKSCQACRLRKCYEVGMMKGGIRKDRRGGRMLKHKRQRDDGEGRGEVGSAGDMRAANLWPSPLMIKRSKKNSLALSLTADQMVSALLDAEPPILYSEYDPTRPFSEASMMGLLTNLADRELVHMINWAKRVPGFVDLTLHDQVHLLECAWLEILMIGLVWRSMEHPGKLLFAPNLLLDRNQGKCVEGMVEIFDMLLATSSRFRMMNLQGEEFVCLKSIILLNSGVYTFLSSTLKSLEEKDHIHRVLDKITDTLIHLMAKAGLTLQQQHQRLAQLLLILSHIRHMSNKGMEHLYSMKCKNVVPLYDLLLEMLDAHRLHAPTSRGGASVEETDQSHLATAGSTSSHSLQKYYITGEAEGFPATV
Sequence of Thyrotropin-releasing hormone receptor (Homo sapiens) (P34981 whole entry, looked up): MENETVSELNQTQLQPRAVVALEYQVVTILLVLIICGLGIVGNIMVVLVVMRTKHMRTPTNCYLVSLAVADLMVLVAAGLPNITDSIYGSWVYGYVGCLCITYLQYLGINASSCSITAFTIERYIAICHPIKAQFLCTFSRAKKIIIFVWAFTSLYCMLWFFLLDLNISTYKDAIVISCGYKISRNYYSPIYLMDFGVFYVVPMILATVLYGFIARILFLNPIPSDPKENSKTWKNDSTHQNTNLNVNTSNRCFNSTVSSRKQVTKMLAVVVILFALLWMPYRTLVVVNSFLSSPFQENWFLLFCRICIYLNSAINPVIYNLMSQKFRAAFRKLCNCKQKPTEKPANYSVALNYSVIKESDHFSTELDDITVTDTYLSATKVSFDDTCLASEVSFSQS
Sequence of Estrogen receptor beta (Homo sapiens) (Q92731 whole entry, looked up): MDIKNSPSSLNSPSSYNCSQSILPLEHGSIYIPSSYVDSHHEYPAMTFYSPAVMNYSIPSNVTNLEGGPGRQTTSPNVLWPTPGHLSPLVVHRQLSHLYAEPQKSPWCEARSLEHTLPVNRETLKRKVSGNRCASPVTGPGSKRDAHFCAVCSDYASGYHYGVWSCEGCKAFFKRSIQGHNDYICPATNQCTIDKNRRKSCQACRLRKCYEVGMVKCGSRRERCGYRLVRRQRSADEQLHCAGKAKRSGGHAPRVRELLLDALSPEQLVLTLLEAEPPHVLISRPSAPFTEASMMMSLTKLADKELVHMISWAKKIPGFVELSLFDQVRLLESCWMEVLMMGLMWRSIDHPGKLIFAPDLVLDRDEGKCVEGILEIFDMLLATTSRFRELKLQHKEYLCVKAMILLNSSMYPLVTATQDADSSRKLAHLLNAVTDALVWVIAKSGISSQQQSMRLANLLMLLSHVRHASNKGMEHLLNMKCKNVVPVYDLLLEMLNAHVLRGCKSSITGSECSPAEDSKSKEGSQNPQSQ
Sequence of Androgen receptor (Homo sapiens) (P10275 whole entry, looked up): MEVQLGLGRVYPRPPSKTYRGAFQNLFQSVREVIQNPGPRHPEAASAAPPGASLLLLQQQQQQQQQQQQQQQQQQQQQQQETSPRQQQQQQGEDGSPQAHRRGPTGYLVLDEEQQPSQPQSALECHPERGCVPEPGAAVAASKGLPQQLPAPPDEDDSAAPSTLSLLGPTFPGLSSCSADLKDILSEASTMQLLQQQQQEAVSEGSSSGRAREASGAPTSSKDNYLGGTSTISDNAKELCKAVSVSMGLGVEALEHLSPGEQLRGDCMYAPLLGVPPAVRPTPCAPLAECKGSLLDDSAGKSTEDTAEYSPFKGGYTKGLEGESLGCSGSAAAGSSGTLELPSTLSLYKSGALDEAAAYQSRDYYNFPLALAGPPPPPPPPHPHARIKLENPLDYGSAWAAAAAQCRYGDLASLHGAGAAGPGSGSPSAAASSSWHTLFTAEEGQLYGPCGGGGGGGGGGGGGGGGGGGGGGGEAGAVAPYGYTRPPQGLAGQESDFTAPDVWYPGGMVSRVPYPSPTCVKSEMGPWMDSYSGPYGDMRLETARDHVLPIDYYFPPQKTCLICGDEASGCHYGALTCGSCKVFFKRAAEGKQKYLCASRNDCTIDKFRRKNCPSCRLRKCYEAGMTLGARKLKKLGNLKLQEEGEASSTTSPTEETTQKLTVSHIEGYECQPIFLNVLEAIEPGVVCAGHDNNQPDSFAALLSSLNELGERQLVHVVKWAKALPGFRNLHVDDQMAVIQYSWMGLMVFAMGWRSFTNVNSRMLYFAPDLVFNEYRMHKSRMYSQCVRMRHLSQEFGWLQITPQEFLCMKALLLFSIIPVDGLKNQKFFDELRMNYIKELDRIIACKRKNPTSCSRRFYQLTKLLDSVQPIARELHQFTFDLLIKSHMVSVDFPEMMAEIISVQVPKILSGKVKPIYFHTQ

C#CCO
inactive: Potency [1] | Potency [2] | Potency [3] | Potency [4] | Potency [5] | Potency [6] | Potency [7] | Potency [8] | Potency [9] | Potency [10] | Potency [11] | Potency [12] | Potency [13] | Potency [14] | outcome [15] | Potency [16] | Potency [17]

CCC[CH2][Sn]([CH2]CCC)([CH2]CCC)[O][Sn]([CH2]CCC)([CH2]CCC)[CH2]CCC
active: Potency [1] 212 nM | Potency [3] 475 nM | Potency [4] 1060 nM | Potency [5] 1190 nM | Potency [8] 475 nM | Potency [10] 752 nM | Potency [11] 1680 nM | Potency [13] 1510 nM | Potency [14] 1510 nM | Potency [16] 1050 nM | Potency [17] 1350 nM
inactive: activation [2] -9.06% [at 8.39 µM] | activation [18] -10.6% [at 8.39 µM] | activation [6] -15.3% [at 8.39 µM] | cAMP activity change [7] 1.6% [at 8.39 µM, stronger effect = higher value] | activity change, negative = inhibition [19] 0.334% [at 8.39 µM]

CC(C)[C@@H](Nc1ccc(C(F)(F)F)cc1Cl)C(=O)OC(C#N)c1cccc(Oc2ccccc2)c1 (some centres not stated)
inactive: Potency [1] | Potency [2] | Potency [3] | Potency [4] | Potency [5] | Potency [6] | Potency [11] | outcome [15]

CCCCc1ccccc1
inactive: Potency [1] | Potency [2] | Potency [3] | Potency [4] | Potency [5] | Potency [6] | Potency [7] | Potency [19] | Potency [8] | Potency [9] | Potency [10] | Potency [11] | Potency [12] | Potency [13] | Potency [14] | outcome [15]

CCN(CC)Cc1nccn1-c1ccc([N+](=O)[O-])cc1C(=O)c1ccccc1Cl
inactive: Potency [1] | Potency [2] | Potency [3] | Potency [4] | Potency [5] | Potency [19] | Potency [8] | Potency [9] | Potency [13] | Potency [14] | outcome [15] | Potency [16] | Potency [17]

Nc1nc(N)nc(Cl)n1
inactive: Potency [1] | Potency [2] | Potency [3] | Potency [4] | Potency [5] | Potency [6] | Potency [7] | Potency [19] | Potency [8] | Potency [9] | Potency [10] | Potency [11] | Potency [12] | Potency [13] | Potency [14] | outcome [15] | Potency [16] | Potency [17]

Cc1cccc(Cc2cnc[nH]2)c1C
inactive: Potency [1] | Potency [2] | Potency [3] | Potency [4] | Potency [5] | Potency [6] | Potency [19] | Potency [9] | Potency [12] | Potency [13] | Potency [14] | outcome [15]

COCCC#N
inactive: Potency [1] | Potency [2] | Potency [20] | Potency [5] | Potency [7] | Potency [19] | Potency [8] | Potency [9] | Potency [10] | Potency [11] | Potency [12] | Potency [13] | Potency [14] | outcome [15]

COc1cnc(OC)n2nc(NS(=O)(=O)c3c(OCC(F)F)cccc3C(F)(F)F)nc12
inactive: Potency [1] | Potency [2] | Potency [3] | Potency [4] | Potency [5] | Potency [6] | Potency [7] | Potency [19] | Potency [9] | Potency [10] | Potency [11] | Potency [12] | Potency [13] | Potency [14] | outcome [15] | Potency [16] | Potency [17]

N#Cc1c2ccccc2cc2ccccc12
inactive: Potency [1] | Potency [4] | Potency [18] | Potency [5] | Potency [6] | Potency [7] | Potency [19] | Potency [11] | Potency [12] | Potency [13] | Potency [14]
active: Potency [2] 21600 nM

CC(=O)[O][Sn]([c]1ccccc1)([c]1ccccc1)[c]1ccccc1
inactive: Potency [6] | Potency [7] | Potency [9]
active: Potency [1] 54.5 nM | Potency [3] 770 nM | Potency [4] 137 nM | Potency [5] 137 nM | Potency [19] 19300 nM | Potency [8] 8630 nM | Potency [10] 48.6 nM | Potency [11] 273 nM | Potency [13] 1950 nM | Potency [14] 1740 nM | Potency [16] 2690 nM | Potency [17] 4900 nM

CCC(C)c1cccc(C(C)CC)c1O (configuration not stated)
inactive: Potency [1] | Potency [2] | Potency [4] | Potency [5] | Potency [6] | Potency [7] | Potency [19] | Potency [9] | Potency [11] | Potency [12] | Potency [13] | Potency [14] | outcome [15] | Potency [17]
